From PubChem BioAssay (NCI)
Compounds without any hit were thinned out: in the full panel of roughly 83,000, 20% have a hit.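 Single-dose data. Exposure time 48 hours. Values below 10 considered active.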 A number with no mark means an inactive call. The source made the active and inactive calls.

What was measured:
Assay in all cases: NCI-60 one-dose screen, 48 h (100 = growth as untreated, 0 = no growth, -100 = all killed)
NCI-H23 lung = details: 10 µM unless noted
NCI-H226 lung = details: 10 µM unless noted
HOP-62 NSCLC = details: 10 µM unless noted
NCI-H460 lung = details: 10 µM unless noted
HOP-92 NSCLC = details: 10 µM unless noted
NCI-H522 lung = details: 10 µM
786-0 renal = details: 10 µM unless noted
COLO 205 colon = details: 10 µM unless noted
DU-145 prostate = details: 10 µM unless noted
MALME-3M melanoma = details: 10 µM unless noted
MDA-MB-231 breast = details: 10 µM unless noted
SF-268 CNS = details: 10 µM unless noted
SF-295 CNS = details: 10 µM unless noted
SF-539 CNS = details: 10 µM unless noted
M14 melanoma = details: 10 µM unless noted
A549/ATCC NSCLC = details: 10 µM unless noted
K-562 leukemia = details: 10 µM unless noted
RXF 393 renal = details: 10 µM unless noted
UACC-257 melanoma = details: 10 µM unless noted
NCI-H322M lung = details: 10 µM unless noted

SMILES	growth (NCI-H23 lung)	growth (NCI-H226 lung)	growth (HOP-62 NSCLC)	growth (NCI-H460 lung)	growth (HOP-92 NSCLC)	growth (NCI-H522 lung)	growth (786-0 renal)	growth (COLO 205 colon)	growth (DU-145 prostate)	growth (MALME-3M melanoma)	growth (MDA-MB-231 breast)	growth (SF-268 CNS)	growth (SF-295 CNS)	growth (SF-539 CNS)	growth (M14 melanoma)	growth (A549/ATCC NSCLC)	growth (K-562 leukemia)	growth (RXF 393 renal)	growth (UACC-257 melanoma)	growth (NCI-H322M lung)
CC(=O)O[C@H]1CC[C@@]2(C)C(=CC[C@@H]3[C@@H]2CC[C@]2(C)C(c4cccnc4)=CC[C@@H]32)C1	66.6%	64.1%	75.7%	68.2%	79.4%	38.3%	13.6%	81.8%	94.9%	72.6%	86.3%	76.4%	43.3%	28.7%	72.7%					
COc1cc(NC(=O)NCc2ccco2)ccc1-c1ccc(NC(=O)NCc2ccco2)cc1OC	49.4%	14.1%		35.8%			40.1%	64.9%	56.6%	78%	43.2%	56.8%	46.3%	-1.88% (active)	64.3%	34.6%	36%	-10.7% (active)	51%	
Cc1sc2nc(NCc3ccccc3)[nH]c(=O)c2c1C	75.2%	82.1%	39.2%	26.6%	69.4%		67.2%	34.7%	73.4%	75.7%	59.8%	74.2%	52.4%	65.5%	27.8%	33.6%	12.9%	69%	73%	
CC(=O)N1N=C(c2ccc(Nc3ccnc4cc(Cl)ccc34)cc2)CC1c1ccc(Cl)cc1 (centres undefined)	67.8%	75.2%	73.1%	62.9%	35.4%	24%	62.5%	85.5%	67.3%	26.8%	72.7%	53.3%	15.4%	86.4%	47.6%		19.1%	42.3%	61.7%	
CCOc1cc(/C=C/C(=O)CC(=O)/C=C/c2ccc(OC(=O)CNCCN(CC)CC)c(OCC)c2)ccc1OC(=O)CNCCN(CC)CC	-35.6% (active)	-41.3% (active)	-32.1% (active)	-27.3% (active)	-3.28% (active)		-91.6% (active)	-51.3% (active)	-44.3% (active)	-39.9% (active)	5.09% (active)	3.21% (active)	-18.4% (active)	-58.1% (active)	-14.5% (active)	12.4%	-10.8% (active)	-79.4% (active)	23.6%	
N#Cc1c(-c2ccccc2)cc(-c2ccccc2)n(CCCCC(=O)O)c1=O	90%	91%	90.9%	102%	93.7%		93.7%	108%	107%	87.8%	91%	94%	82.8%	93.5%	86.4%	94.7%	80.8%	89.7%	94.1%	
O=C(COc1cccc(/C=C2\Oc3ccc4ccccc4c3C2=O)c1)c1ccc(Cl)cc1	28.3%	91.9%	101%	114%	81.9%	38%	105%	102%		69.4%	84.7%	88.8%	104%	68.2%	83.6%		122%		95.6%	
Clc1ccc2c(c1)C(Br)c1cc(Cl)cc(Cl)c1-2 (centres undefined)	14.8%		88.1%	99.9%	53.5%		84.9%	103%	109%	45.1%	75.6%	98.3%	101%	81.6%	34.8%	98.4%				81.4%
C[C@]12CC[C@H](O)CC1=CC[C@@H]1[C@@H]2CC[C@]2(C)C(c3cccnc3)=CC[C@@H]12	68.3%		81.1%	66.5%	72.3%	35.7%	36.9%	95.1%	90.6%	70.8%	85.1%	79.5%	42%	31.8%						84.1%
Cc1ccc(/C=C(/C#N)n2nnc3ncccc32)cc1	-1.23% (active)		20.5%	-14% (active)	-19.5% (active)		5.6% (active)	-45.3% (active)	-27.2% (active)	22.7%	-3.95% (active)	25.3%	27.8%	-53.8% (active)	-4.85% (active)	2.14% (active)	5.03% (active)	-28.4% (active)	31.1%	28.2%
NC(=N\N=C/Cc1ccccc1)/C(N)=N\N=C\Cc1ccccc1	104%		113%	112%	109%		112%	117%	101%	144%	97.7%	94%	108%	93%	105%	101%	103%	121%	101%	117%
CN1C(=O)C(C2=NN(C=O)C(c3ccc(F)cc3)C2)C(=O)N(C)C1=O (centres undefined)	99%		84.4%	102%	91.7%		100%	104%	106%	95.8%	106%	96.9%	99.2%	102%	98.5%	74.7%	94.2%	95.5%	69.3%	
COc1cc(/C=C/C(=O)CC(=O)/C=C/c2ccc(OC(=O)CCNC34CC5CC(CC(C5)C3)C4)c(OC)c2)ccc1OC(=O)CCNC12CC3CC(CC(C3)C1)C2	28.5%		66.9%	10.3%	18.5%		16.7%	45.9%	-7.16% (active)	38.6%	52.4%	16.5%	51%	-18.2% (active)	16.5%	63.1%	7.62% (active)	-37.7% (active)	73.9%	63.4%
Cc1cc(C)cc(S(=O)(=O)n2ccc(-c3ccc4c(c3)CCC(C)(C)O4)n2)c1	73.6%		116%	84.4%	78.1%		82.8%	103%	89.8%	82.9%	93.5%	88.3%	85%	99.9%	82.7%	80.8%	85.7%	77.3%	89.6%	92%
COc1cccc(-c2nc3cc(NC(=O)c4ccc(Cl)c(C#N)c4)ccc3o2)c1	-18.8% (active)		70.2%	-21.4% (active)	26.5%		-92.1% (active)	28.9%	8.18% (active)	-56.5% (active)	8.99% (active)	-5.11% (active)	25.3%	-70.7% (active)	-82.7% (active)	-26.7% (active)	8.47% (active)		4.33% (active)	-13.2% (active)
